# Data as given in PubChem BioAssay (NCI).
# This is part of a sample that, as a whole, favours compounds with a hit. Of some 79,000 tested, about 15% had one in any assay. Unmarked numbers belong to inactive results. Activity calls are given as the source filed them. No stated cut-off is given here; in the data, active means growth inhibition above about 70%; inactive means the rest.
# Tests used:
# [1] = NCI Yeast Anticancer Drug Screen. Data for the rad50 strain (AID 155);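 further: 0% = growth of vehicle-only cultures of the same strain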; conditions: S. cerevisiae rad50 strain growth inhibition, stronger effect = higher value
# Outline: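 Compounds were tested on a yeast strain with an engineered DNA damage repair alteration; the reported value is growth inhibition normalised to vehicle treatment.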
# [2] = NCI Yeast Anticancer Drug Screen. Data for the mec2-1 strain (AID 157); conditions: S. cerevisiae mec2-1 strain, stronger effect = higher value
# Outline: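 Using mec2-1 yeast: add compound, measure growth, express inhibition versus vehicle-treated cultures.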
# [3] = NCI Yeast Anticancer Drug Screen. Data for the sgs1 mgt1 strain (AID 161);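 further: 0% = growth of cultures given vehicle only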; conditions: S. cerevisiae sgs1 mgt1 strain, stronger effect = higher value
# Outline: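 Percent growth inhibition was derived by comparing compound-exposed mutant yeast with vehicle-exposed cultures. The strain carries alterations in DNA damage repair.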
# [4] = NCI Yeast Anticancer Drug Screen. Data for the cln2 rad14 strain (AID 165);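 further: 0% = growth equal to vehicle treated cultures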; conditions: S. cerevisiae cln2 rad14 strain, stronger effect = higher value
# Outline: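 Yeast strain cln2 rad14, bearing defects in cell cycle control and DNA repair, serves as the test system; values reflect growth inhibition compared with vehicle.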
# [5] = NCI Yeast Anticancer Drug Screen. Data for the bub3 strain (AID 167); conditions: S. cerevisiae bub3 mutant strain, stronger effect = higher value
# Outline: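 Growth of a checkpoint-deficient yeast mutant is measured after compound exposure. Values represent inhibition relative to vehicle.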
# [6] = NCI Yeast Anticancer Drug Screen. Data for the mlh1 rad18 strain (AID 175); conditions: S. cerevisiae mlh1 rad18 strain growth inhibition, stronger effect = higher value
# Outline: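 Steps: expose repair-defective yeast to compound; measure growth; express inhibition against vehicle-treated controls.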
# [7] = at 5.0 µM (retest, dose inferred, filed as 0.5)
# [8] = at 50.0 µM (retest, dose inferred, filed as 5.0)
Structure (SMILES),"growth inhibition [1, 7] [%]","growth inhibition [1, 8]",growth inhibition ([1]; at 50.0 µM),"growth inhibition [2, 7] [%]","growth inhibition [2, 8]",growth inhibition ([2]; at 50.0 µM),"growth inhibition [3, 7]","growth inhibition [3, 8]",growth inhibition ([3]; at 50.0 µM),"growth inhibition [4, 7]","growth inhibition [4, 8]",growth inhibition ([4]; at 50.0 µM),"growth inhibition [5, 7]","growth inhibition [5, 8]",growth inhibition ([5]; at 50.0 µM),"growth inhibition [6, 7] [%]","growth inhibition [6, 8]",growth inhibition ([6]; at 50.0 µM)
O=C(C(=Cn1c(=S)[nH]c2ccc([N+](=O)[O-])cc21)C(=O)c1ccccc1)c1ccccc1,-10,3%,98% (active),-14,-2%,92.5% (active),-7%,1%,92.2% (active),-23%,-17%,74.8% (active),-5%,6%,94.9% (active),-4,0%,96.3% (active)
[O-]c1c(-c2cccc3ccccc23)sc(-c2cccc3ccccc23)[n+]1-c1ccccc1,5,92% (active),70.7% (active),10,95% (active),55.2%,8%,92% (active),50.1%,-2%,93% (active),52.6%,-2%,93% (active),46.1%,5,92% (active),78.7% (active)
O=C(O)CSC(=S)N1CCCC1,-4,5%,46%,2,3%,-5.3%,-4%,4%,-14.5%,2%,2%,-40.7%,2%,-3%,-5.6%,-4,8%,-15.8%
CCN(CC)CCOc1ccc(NC(=S)Nc2ccc(OCC(C)C)cc2)cc1,2,54%,66.1%,29,65%,34.1%,42%,76% (active),81.8% (active),10%,53%,83.9% (active),4%,47%,76% (active),46,74% (active),80.9% (active)
CCCCCCCCCCSCCO,30,88% (active),92.7% (active),51,92% (active),94% (active),99% (active),93% (active),93.5% (active),78% (active),99% (active),92.3% (active),100% (active),97% (active),92.5% (active),42,97% (active),92.7% (active)
[N-]=[N+]=Nc1c([N+](=O)[O-])c(=O)n(-c2ccccc2)c2ccccc12,-8,34%,65.1%,-3,54%,67.3%,0%,32%,70% (active),27%,21%,46.9%,-21%,62%,61%,4,57%,68.2%
CC(C)(CCCCC(C)(C)NCC1COc2ccccc2O1)NCC1COc2ccccc2O1 (configuration not stated),3,73% (active),94.6% (active),-8,81% (active),96% (active),-10%,64%,96.8% (active),0%,76% (active),95% (active),-15%,79% (active),97.4% (active),2,74% (active),96.2% (active)
COC(=O)CS(=O)(=O)CCS(=O)(=O)CC(=O)OC,-4,3%,-0.4%,-2,8%,11.9%,-1%,14%,4.65%,-1%,1%,-1.25%,-1%,15%,60.1%,-3,11%,20.4%
C/C(=N\NC(=O)c1ccc([N+](=O)[O-])cc1)c1ccccc1,8,-5%,-2.65%,-19,-1%,-5.45%,6%,-6%,10.3%,2%,11%,-7.95%,9%,14%,38.8%,15,26%,-7.2%
CC(C)(C)c1cc(Nc2ccc([N+](=O)[O-])cc2[N+](=O)[O-])cc(C(C)(C)C)c1O,4,99% (active),-14.9%,7,100% (active),14.3%,6%,99% (active),10.4%,-1%,99% (active),-45.6%,8%,99% (active),-0.9%,-1,99% (active),8.45%
CCOc1ccnc2c(C)c3c([nH]c4ccccc43)c(C)c12,50,99% (active),99.2% (active),23,99% (active),99.5% (active),29%,52%,99.2% (active),14%,97% (active),99% (active),11%,99% (active),99.3% (active),16,99% (active),99.3% (active)
[N-]=[N+]=Nc1c([N+](=O)[O-])c(Cl)nc2ccccc12,27,95% (active),86% (active),22,99% (active),90.7% (active),34%,99% (active),92% (active),11%,87% (active),90.5% (active),50%,99% (active),90.6% (active),36,98% (active),88.2% (active)
CCCCN(CCCC)CC(O)c1cccc2c(Cl)cccc12 (configuration not stated),15,54%,86.5% (active),8,75% (active),71.7% (active),13%,93% (active),88.5% (active),8%,57%,89.7% (active),13%,82% (active),94.8% (active),24,88% (active),70.5% (active)
NC1CCCCC1N.O=C([O-])c1ccc(N=Nc2cccc([N+](=O)[O-])c2)cc1O.O=C([O-])c1ccc(N=Nc2cccc([N+](=O)[O-])c2)cc1O.[Pt+4],15,23%,-2.95%,18,36%,-2.45%,-20%,36%,3%,-8%,20%,-18.6%,28%,45%,-19.4%,25,34%,6.8%
O=C1C/C(=C\c2ccccc2)C(=O)c2ccccc2N1,0,20%,57.8%,-3,16%,41.8%,-9%,27%,76% (active),1%,6%,33.6%,-23%,19%,67%,-18,18%,60.5%
CCCCCCCCCCCC[N+](C)(C)C (tested in a mixture with another compound),-7,99% (active),67.9%,5,99% (active),93.8% (active),-4%,98% (active),49.2%,5%,98% (active),10.6%,20%,99% (active),88.5% (active),0,98% (active),64%
CC(=O)SC(C[N+](=O)[O-])c1ccc2c(c1)OCO2 (configuration not stated),55,91% (active),91% (active),69,100% (active),93% (active),53%,99% (active),93.5% (active),44%,57%,91.3% (active),63%,96% (active),92.5% (active),59,97% (active),90.3% (active)
Cc1ccccc1C1c2c(C)cccc2C(=O)CC1CC(=O)O (configuration not stated),4,60%,58%,1,72% (active),81.5% (active),-1%,75% (active),82.3% (active),-41%,70% (active),13.3%,6%,67%,70% (active),8,83% (active),81.6% (active)
O=C1C=C(c2ccccc2)O/C1=C/C(=O)c1ccc(Cl)cc1,32,32%,53.3%,32,32%,65.2%,40%,40%,79% (active),11%,11%,39.6%,16%,16%,65%,32,32%,52.9%
